Assay [1] in a line: Quantitative High-Throughput drug screen in 47 multiple myeloma cell lines against the NCATS MIPE library collection: MM1R_ATCC cell viability assay (AID 1918981). Note: nearly all actives have a fitted effect of over 35% in size. Note: potency is the fitted concentration of half-maximal effect. An outline of the steps:
(§1)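 qHTS format: cells plated (500/well), pin-dosed with MIPE 4.0 compounds, kept 48 h at 37 °C. Readout was CellTiter-Glo luminescence, median RLU.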

Assay [2] can be described thus: Quantitative High-Throughput drug screen in 47 multiple myeloma cell lines against the NCATS MIPE library collection: KMS28PE_JCRB cell viability assay (AID 1918983). Note: nearly all actives have a fitted effect of over 35% in size. Note: potency is the fitted concentration of half-maximal effect. An outline of the steps:
as §1

The nature of assay [3]: Quantitative High-Throughput drug screen in 47 multiple myeloma cell lines against the NCATS MIPE library collection: KMS34_JCRB cell viability assay (AID 1918985). Note: nearly all actives have a fitted effect of over 40% in size. Note: potency is the fitted concentration of half-maximal effect. An outline of the steps:
as §1

A short description of assay [4]: Quantitative High-Throughput drug screen in 47 multiple myeloma cell lines against the NCATS MIPE library collection: OCIMY7_PLB cell viability assay (AID 1918987). Note: nearly all actives have a fitted effect of over 65% in size. Note: potency is the fitted concentration of half-maximal effect. Put shortly:
as §1

Assay [5] is described as follows: Quantitative High-Throughput drug screen in 47 multiple myeloma cell lines against the NCATS MIPE library collection: OPM1_PLB cell viability assay (AID 1918989). Note: nearly all actives have a fitted effect of over 40% in size. Note: potency is the fitted concentration of half-maximal effect. An outline of the steps:
as §1

A short description of assay [6]: Quantitative High-Throughput drug screen in 47 multiple myeloma cell lines against the NCATS MIPE library collection: SKMM1_PLB cell viability assay (AID 1919863). For viability: series mostly up to about 46 µM. Note: nearly all actives have a fitted effect of over 35% in size. Note: potency is the fitted concentration of half-maximal effect. Conditions: SKMM1 myeloma viability, CellTiter-Glo ATP, 48 h; viability: stronger effect = lower value. An outline of the steps: as §1
Assay [7] is described as follows: Quantitative High-Throughput drug screen in 47 multiple myeloma cell lines against the NCATS MIPE library collection: U266_ATCC cell viability assay (AID 1919864). Note: nearly all actives have a fitted effect of over 35% in size. Note: potency is the fitted concentration of half-maximal effect. An outline of the steps: as §1
Assay [8] can be described thus: Quantitative High-Throughput drug screen in 47 multiple myeloma cell lines against the NCATS MIPE library collection: L363_DSMZ cell viability assay (AID 1918984). Note: nearly all actives have a fitted effect of over 40% in size. Put shortly:
as §1

Assay [9] in a line: Quantitative High-Throughput drug screen in 47 multiple myeloma cell lines against the NCATS MIPE library collection: OCIMY5_PLB cell viability assay (AID 1918988). Note: potency is the fitted concentration of half-maximal effect; nearly all actives have a fitted effect of over 65% in size. Put shortly: as §1

Inconclusive results are not listed. Values without a mark were called inactive. Activity calls are given as the source filed them. Calls come from the whole dose curve; as a rule, active = well fitted cell-killing curve with a large enough effect; inconclusive = small, poorly fitted or top-dose-only effect, or effect the other way; inactive = no such curve, though single readings can be large or run the other way.

Turning to `CC(=O)OCC(=O)[C@@]1(O)[C@H](C)C[C@H]2[C@@H]3C=C(C)C4=Cc5c(cnn5-c5ccccc5)C[C@]4(C)[C@@H]3[C@@H](O)C[C@@]21C`, the Potency in assay [1] was 9350 nM (active); in assay [2] it was 20900 nM (active); in [3], 8330 nM (active); in [4], 7430 nM (active); in assay [5], 9350 nM (active); in [6], 18700 nM (active). For the same compound, the Potency in assay [7] was 7430 nM (active).
On to `COc1ccc(-n2nc(C(N)=O)c3c2C(=O)N(c2ccc(N4CCCCC4=O)cc2)CC3)cc1`, for which the Potency result in assay [1], in assay [8], in [3] and in [4] was “inactive” throughout.
On to `COc1c(N2C[C@@H]3CCCN[C@H]3C2)c(F)cc2c(=O)c(C(=O)O)cn(C3CC3)c12`, for which the Potency entry in assay [1], in assay [2] and in assay [5] was “inactive” throughout. Moreover, the Potency in assay [3] was 9350 nM (active).
In the case of `COc1c(OCCCN2CCOCC2)ccc2c3n(c(=NC(=O)c4cnc(N)nc4)nc12)CCN3`, the Potency in assay [1] was 81.2 nM (active); in assay [2], 64.5 nM (active); in assay [3], 257 nM (active); in [9], 102 nM (active); in assay [5], 812 nM (active); in assay [6], 162 nM (active). The Potency in assay [7] was 645 nM (active).
Consider `CN1CC[C@@H](c2c(O)cc(O)c3c(=O)cc(-c4ccccc4Cl)oc23)[C@@H](O)C1`, for which the Potency in assay [1] was 105 nM (active); in [2], 132 nM (active); in assay [3], 74.3 nM (active); in assay [4] it was 29.6 nM (active); in assay [9], 66.2 nM (active); in assay [5] it was 83.3 nM (active). For the same compound, the Potency in [6] was 187 nM (active); in assay [7], 166 nM (active).
Regarding `CCCCCN(CCC12CC3CC(CC(C3)C1)C2)C(=O)NCCCc1ccncc1`, the Potency in assay [1] is 23500 nM (active); in assay [2], 20900 nM (active); in assay [4], 16600 nM (active); in [9], 14800 nM (active); in assay [6], 23500 nM (active); in assay [7] it was 14800 nM (active).
As for `COc1cc2c(Oc3ccc4[nH]c(C)cc4c3F)ncnc2cc1OCCCN1CCCC1`, the Potency in [1] is 26400 nM (active); in [2], 20900 nM (active); in assay [4] it was 6620 nM (active); in assay [9] it was 23500 nM (active); in assay [5] it was 5900 nM (active); in assay [6], 20900 nM (active). Besides, the Potency in [7] is 26400 nM (active).
Consider `Cc1cn(-c2cc(NC(=O)c3ccc(C)c(Nc4nccc(-c5cccnc5)n4)c3)cc(C(F)(F)F)c2)cn1`, for which the Potency in [1] was 18700 nM (active); in assay [2], 20900 nM (active); in [9] it was 13200 nM (active); in [6] it was 26400 nM (active). Also, the Potency result in assay [4], in [5] and in assay [7] was “inactive” each time.
`Cc1c(CN2CCN(S(C)(=O)=O)CC2)sc2c(N3CCOCC3)nc(-c3cnc(N)nc3)nc12`: the Potency in [1] is 26.4 nM (active); in assay [2], 20.9 nM (active); in [3] it was 37.2 nM (active); in [4], 132 nM (active); in [6], 83.3 nM (active); in assay [7], 118 nM (active).
Consider `C=CCn1c(=O)c2cnc(Nc3ccc(N4CCN(C)CC4)cc3)nc2n1-c1cccc(C(C)(C)O)n1`, for which the Potency was 166 nM (active) in assay [1]; 590 nM (active) in assay [2]; 14.8 nM (active) in [3]; 332 nM (active) in assay [9]; 590 nM (active) in [5]; 469 nM (active) in [6].
Consider `CCNC(=O)Nc1ccc2ncc(Nc3ccc(C)cc3)nc2n1`, for which, in assay [1], the Potency was 18700 nM (active). Besides, in assay [2], the Potency result is “inactive”. Besides, the viability in [6] is 139%.
On to `COc1cc(-c2nn(C3CCC(N4CCN(C(C)=O)CC4)CC3)c3ncnc(N)c23)ccc1NC(=O)c1cc2ccccc2n1C` (stereo not drawn), for which the Potency is 5900 nM (active) in assay [1]; 14800 nM (active) in assay [2]; 6620 nM (active) in assay [3]; 1870 nM (active) in assay [9]; 2640 nM (active) in assay [5]; 14800 nM (active) in [6].
As for `Nc1nccc(Oc2ccc(NC(=O)c3c[nH]cc(-c4ccc(F)cc4)c3=O)cc2F)c1Cl`, the Potency in [1] is 2350 nM (active); in assay [2], 37200 nM (active); in assay [3], 18700 nM (active); in [4], 18700 nM (active); in assay [5] it was 23500 nM (active); in assay [6], 23500 nM (active). In addition, the Potency in [7] was 20900 nM (active).
For the compound `CC[C@@H]1C(=O)N(C)c2cnc(Nc3ccc(C(=O)NC4CCN(C)CC4)cc3OC)nc2N1C1CCCC1`, the Potency was 1180 nM (active) in [1]; 74.3 nM (active) in [2]; 187 nM (active) in assay [3]; 37.2 nM (active) in [9]; 93.5 nM (active) in assay [5]; 235 nM (active) in assay [6]. Besides, in [7], the Potency was 23500 nM (active).
`NC(=O)Nc1cc(-c2cccc(F)c2)sc1C(=O)N[C@H]1CCCNC1`: the Potency in assay [1] was 148 nM (active); in assay [2], 2640 nM (active); in assay [3], 93.5 nM (active); in assay [4], 264 nM (active); in [9] it was 74.3 nM (active); in assay [5] it was 296 nM (active). The Potency is 7430 nM (active) in [6] and 5900 nM (active) in assay [7].

For the origin of these results see PubChem BioAssay (NCATS).
